Measured values as given in PubChem BioAssay AID1903 (Southern Research Specialized Biocontainment Screening …, 2009).
About 1,200 (0.39%) of roughly 310,000 compounds were called active. No rule for the calls is given here. A selection follows. Potency and affinity values are given separately.

biological target: Large T antigen (Simian virus 40) (UniProt P03070); assay: TAg ATPase/helicase activity blockers – biochemical (AID 1903); conditions: SV40 large T antigen ATPase/helicase inhibition assay; at 20 µM; stronger effect = higher value
Sequence (P03070 whole entry, looked up): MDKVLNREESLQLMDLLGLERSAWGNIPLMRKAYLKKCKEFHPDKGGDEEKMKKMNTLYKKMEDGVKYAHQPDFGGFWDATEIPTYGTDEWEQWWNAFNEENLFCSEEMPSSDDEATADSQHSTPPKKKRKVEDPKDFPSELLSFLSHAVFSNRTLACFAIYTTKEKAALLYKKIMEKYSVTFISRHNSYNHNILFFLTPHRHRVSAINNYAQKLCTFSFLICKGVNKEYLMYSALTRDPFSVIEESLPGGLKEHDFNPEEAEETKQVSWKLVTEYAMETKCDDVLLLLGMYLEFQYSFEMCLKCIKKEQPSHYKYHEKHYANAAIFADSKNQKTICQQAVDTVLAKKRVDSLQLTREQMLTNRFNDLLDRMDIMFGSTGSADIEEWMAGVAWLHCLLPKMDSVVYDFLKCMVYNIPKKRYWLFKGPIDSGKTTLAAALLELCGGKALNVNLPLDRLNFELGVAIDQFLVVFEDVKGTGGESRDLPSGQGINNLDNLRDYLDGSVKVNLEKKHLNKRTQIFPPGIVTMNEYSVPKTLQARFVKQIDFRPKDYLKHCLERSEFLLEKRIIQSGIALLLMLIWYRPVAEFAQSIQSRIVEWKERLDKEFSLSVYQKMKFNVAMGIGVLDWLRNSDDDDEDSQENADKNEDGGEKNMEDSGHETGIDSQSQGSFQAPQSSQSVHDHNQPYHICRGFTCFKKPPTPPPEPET

Row | SMILES | inhibition
1 | OCCc1ccc(O)cc1 | 27% (inactive)
2 | CC(CCc1ccc(O)cc1)NCc1ccc(Br)cc1 (configuration not stated) | 3.95% (inactive)
3 | N/C(=N\OC(=O)Cc1cccs1)c1cccc([N+](=O)[O-])c1 | 3.85% (inactive)
4 | COc1cc(OC)cc(C2C(C#N)=C(N)Oc3n[nH]c(-c4cccnc4)c32)c1 (configuration not stated) | 16.8% (inactive)
5 | COc1cc(Br)c(C2C(C#N)=C(N)Oc3n[nH]c(-c4cccnc4)c32)cc1OC (configuration not stated) | 18.6% (inactive)
6 | COc1cc(OC)c2c(c1)C(=O)OC2OC (configuration not stated) | 2.96% (inactive)
7 | CC(NC(=O)CS(=O)(=O)c1ccccc1)c1ccccc1 (configuration not stated) | 25% (inactive)
8 | O=C(c1ccc2ccccc2c1)N1CCN(c2ccccc2)CC1 | 10.3% (inactive)
9 | O=C(c1ccc2ncsc2c1)N1CCN(c2ccccc2Cl)CC1 | 11.3% (inactive)
10 | O=C(c1ccc2ccccc2c1)N1CCCC1 | 0.92% (inactive)
11 | O=C(c1ccc2ncsc2c1)N1CCCCC1 | 18.2% (inactive)
12 | COc1ccc(-c2cccc(C(=O)N3CCOCC3)c2)cc1 | 9.81% (inactive)
13 | O=C(c1cccc(-c2ccc(O)cc2)c1)N1CCN(c2ccc(F)cc2)CC1 | 1.57% (inactive)
14 | CCOC(=O)c1nn(-c2ccc(F)cc2)c(=O)cc1OCC(=O)N1CCN(c2ccccc2)CC1 | 5.17% (inactive)
15 | CCN(CC)C(=O)C[n+]1ccc(C(N)=O)cc1 | 4.68% (inactive)
16 | Fc1ccccc1/C=N/n1c(COc2ccccc2)n[nH]c1=S | 6% (inactive)
17 | Cc1cc(Br)cc(Cl)c1OCC(=O)NC(=O)NCc1ccccc1 | 1.39% (inactive)
18 | CCN1C(=O)[C@H]2[C@@H](c3ccc(C)cc3)N3C(=O)N(c4ccc(C(F)(F)F)cc4)C(=O)[C@@]3(Cc3ccccc3)[C@H]2C1=O | 4.67% (inactive)
19 | CC(C)C[C@H](NC(=O)CCn1nnc2ccccc2c1=O)C(=O)O | 9.82% (inactive)
20 | O=C(O)CNC(=S)N(Cc1ccccc1F)C1CCCCC1 | 4.15% (inactive)
21 | O=C(Oc1ccc(-c2cnc3ccccc3n2)cc1)c1cc([N+](=O)[O-])ccc1Cl | 7.12% (inactive)
22 | O=C(Oc1ccc(-c2cnc3ccccc3n2)cc1)c1cccc([N+](=O)[O-])c1 | 3.96% (inactive)
23 | COCC(C)NC(=O)c1noc2c1CCc1cc(OC)ccc1-2 (configuration not stated) | -0.97% (inactive)
24 | CCOc1ccc(NCc2cc3cc(OC)ccc3[nH]c2=O)cc1 | 28.1% (inactive)
25 | Cc1ccc2nc(-c3ccccc3N)[nH]c2c1 | -2.07% (inactive)
26 | Cc1ccc2nc(-c3cccc(N)c3)[nH]c2c1 | 5.37% (inactive)
27 | CCOC(=O)c1c(S(=O)(=O)NCc2ccc(C)o2)c(C)n(C)c1C | 2.28% (inactive)
